Records with an inconclusive call do not appear. Activity calls are given as the source filed them. Unless noted, calls follow the shape of the full dose curve.
Assays:
[1] = target: Estrogen receptor (Homo sapiens) (UniProt P03372); test: qHTS assay to identify small molecule agonists of the estrogen receptor alpha (ER-alpha) signaling pathway in the presence of an antagonist (AID 1259383); also: top concentration of the series differs between compounds; nearly all actives have a fitted effect of over 15% in size
Method in brief: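 In VM7Luc4E2 cells, 4,000 per well, compounds at 15 concentrations were co-incubated 22hr at 37C with 10.0nM final ICI-182,780. Luminescence from the stably transfected 4×ERE-luciferase reporter was recorded 30min after ONE-Glo addition.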

[2] = qHTS assay to identify small molecule agonists or antagonists of the thyroid stimulating hormone receptor (TSHR) signaling pathway - wild type cell line counter screen (AID 1259384)
Method in brief: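 Wild-type Hek293 cells, 800/well, 18 h at 37C, then compound with Ro20-1724 for 30 min RT. cAMP by HTRF (cAMP-d2/anti-cAMP cryptate), 1 h RT, fluorescence read. 15 concentrations, triplicates.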

[3] = target: Thyrotropin receptor (Homo sapiens) (UniProt P16473); test: qHTS assay to identify small molecule antagonists of the thyroid stimulating hormone receptor (TSHR) signaling pathway (AID 1259385); also: nearly all actives have a fitted effect of over 20% in size
Method in brief: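 TSHR-HEK293 cells (800/well) plated 18 h, then compounds with Ro20-1724 and TSH at 1.5 ng/mL final, 30 min at room temperature. cAMP quantified by HTRF (cAMP-d2/anti-cAMP-cryptate, 1 h); 15 concentrations in triplicate.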

[4] = qHTS assay to identify small molecule agonists of the estrogen receptor alpha (ER-alpha) signaling pathway in the presence of an antagonist - cell viability counter screen (AID 1259386; active = well fitted curve in the direction sought with a large enough effect in the repeat runs; an effect the other way counts as inactive or inconclusive;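 also: series mostly up to about 92 µM; cells exposed to compounds for 22 h at 37 °C before the viability read; nearly all actives have a fitted effect of over 30% in size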)
Method in brief: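 Fluorescent CellTiter-Fluor viability signal from VM7Luc4E2 cells, with the reagent added during the final hour of a 22hr compound exposure at 37C in the presence of 10.0nM ICI-182,780.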

[5] = target: Progesterone receptor (Homo sapiens) (UniProt P06401); test: qHTS assay to identify small molecule agonists of the progesterone receptor (PR) signaling pathway (AID 1346784); also: nearly all actives have a fitted effect of over 30% in size
Method in brief: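 Agonist qHTS: compounds pinned onto 3,000 PR-UAS-bla HEK 293T cells per well in charcoal-stripped serum medium, 16hr at 37C, then beta-lactamase activity measured by LiveBLAzer FRET fluorescence after 2 hours at room temperature.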

[6] = target: Progesterone receptor (Homo sapiens) (UniProt P06401); test: qHTS assay to identify small molecule antagonists of the progesterone receptor (PR) signaling pathway (AID 1346795; active = well fitted inhibition curve with a large enough effect in the signal ratio in the repeat runs, not every such curve was filed as active; the % refers to the signal ratio)
Method in brief: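 Antagonist mode with agonist R5020 at 1 nM final and 16 hr incubation at 37C. Reporter was beta-lactamase driven by UAS in HEK293T (PR-UAS-bla), 2% charcoal-stripped serum; signal from LiveBLAzer FRET substrate, 2 hr at room temperature.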

[7] = qHTS assay to identify small molecule antagonists of the progesterone receptor (PR) signaling pathway - cell viability counter screen (AID 1346798; active = well fitted curve in the direction sought with a large enough effect in the repeat runs; an effect the other way counts as inactive or inconclusive; also: series mostly up to about 92 µM; nearly all actives have a fitted effect of over 50% in size)
Method in brief: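 Cytotoxicity read as CellTiter-Glo luminescence (30 min, room temperature) in the same wells as the beta-lactamase readout. HEK293T PR-UAS-bla cells in charcoal-stripped 2% FBS received compound and R5020, then 16 h at 37C, 5% CO2.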

[8] = qHTS assay to identify small molecule agonists of the progesterone receptor (PR) signaling pathway - cell viability counter screen (AID 1346799); also: nearly all actives have a fitted effect of over 45% in size
Method in brief: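 Cytotoxicity measured by CellTiter-Glo luminescence (30 min, RT) in the same wells as the PR beta-lactamase agonist read. Those HEK293T cells had 16 h compound treatment at 37 C in 2% charcoal-stripped FBS medium.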

[9] = qHTS assay to identify small molecule antagonists of the TGF-beta/Smad signaling pathway - cell viability counter screen (AID 1346824; active = well fitted curve in the direction sought with a large enough effect in the repeat runs; an effect the other way counts as inactive or inconclusive; also: nearly all actives have a fitted effect of over 50% in size)
Method in brief: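 SBE-bla HEK 293T cells, incubated overnight, then compound plus 0.25 ng/mL TGF-beta1 (stock added) for 5 hr at 37 C. Viability was read in the same wells by CellTiter-Glo luminescence after 30 min at room temperature.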

[10] = qHTS assay to identify small molecule agonists of the TGF-beta/Smad signaling pathway - cell viability counter screen (AID 1346829; active = well fitted curve in the direction sought with a large enough effect in the repeat runs; an effect the other way counts as inactive or inconclusive; also: top concentration of the series differs between compounds; nearly all actives have a fitted effect of over 45% in size)
Method in brief: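 Compound-treated SBE-bla HEK 293T cells (5 hr, 37 C) were assessed for viability with CellTiter-Glo in parallel with the reporter read.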
% is scaled to controls: 0 for no effect and ±100 for the full control effect.

Thyrotropin receptor (Homo sapiens), sequence (P16473 whole entry, looked up): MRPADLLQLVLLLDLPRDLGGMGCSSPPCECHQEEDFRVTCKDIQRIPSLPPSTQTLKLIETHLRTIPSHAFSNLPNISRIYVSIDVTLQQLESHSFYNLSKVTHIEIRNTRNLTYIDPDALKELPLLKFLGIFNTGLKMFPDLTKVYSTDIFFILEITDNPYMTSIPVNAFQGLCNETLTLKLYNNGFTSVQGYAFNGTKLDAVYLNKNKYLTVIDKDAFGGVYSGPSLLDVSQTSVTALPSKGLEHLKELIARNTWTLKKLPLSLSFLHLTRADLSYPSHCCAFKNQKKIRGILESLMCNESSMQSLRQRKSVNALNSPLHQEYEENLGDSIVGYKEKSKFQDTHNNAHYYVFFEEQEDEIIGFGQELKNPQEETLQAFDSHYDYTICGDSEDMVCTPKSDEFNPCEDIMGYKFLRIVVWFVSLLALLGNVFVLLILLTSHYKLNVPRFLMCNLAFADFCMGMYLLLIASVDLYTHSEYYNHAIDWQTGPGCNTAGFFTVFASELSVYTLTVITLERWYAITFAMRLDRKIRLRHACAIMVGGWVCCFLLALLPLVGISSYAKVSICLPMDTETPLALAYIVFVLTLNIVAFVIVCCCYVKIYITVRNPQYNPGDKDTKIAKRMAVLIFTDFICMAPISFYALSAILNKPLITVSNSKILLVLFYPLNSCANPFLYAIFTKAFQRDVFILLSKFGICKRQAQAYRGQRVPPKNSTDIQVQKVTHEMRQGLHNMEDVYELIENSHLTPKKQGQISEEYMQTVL
Estrogen receptor (Homo sapiens), sequence (P03372 whole entry, looked up): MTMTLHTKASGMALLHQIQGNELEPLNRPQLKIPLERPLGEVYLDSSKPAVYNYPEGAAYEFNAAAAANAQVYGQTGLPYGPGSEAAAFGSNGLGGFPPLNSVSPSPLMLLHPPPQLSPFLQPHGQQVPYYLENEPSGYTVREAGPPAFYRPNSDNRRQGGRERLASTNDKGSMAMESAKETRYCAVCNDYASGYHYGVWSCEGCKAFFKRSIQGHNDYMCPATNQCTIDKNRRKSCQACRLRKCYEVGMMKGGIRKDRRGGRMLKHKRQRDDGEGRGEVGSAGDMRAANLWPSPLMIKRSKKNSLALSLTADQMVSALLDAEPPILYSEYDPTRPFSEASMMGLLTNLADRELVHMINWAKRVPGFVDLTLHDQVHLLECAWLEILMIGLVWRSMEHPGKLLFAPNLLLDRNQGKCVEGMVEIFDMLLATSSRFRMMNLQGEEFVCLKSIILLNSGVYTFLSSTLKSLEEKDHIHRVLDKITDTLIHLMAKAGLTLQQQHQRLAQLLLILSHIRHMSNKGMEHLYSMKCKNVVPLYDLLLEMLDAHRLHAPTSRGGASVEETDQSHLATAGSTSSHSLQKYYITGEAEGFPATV
Progesterone receptor (Homo sapiens), sequence (P06401 whole entry, looked up): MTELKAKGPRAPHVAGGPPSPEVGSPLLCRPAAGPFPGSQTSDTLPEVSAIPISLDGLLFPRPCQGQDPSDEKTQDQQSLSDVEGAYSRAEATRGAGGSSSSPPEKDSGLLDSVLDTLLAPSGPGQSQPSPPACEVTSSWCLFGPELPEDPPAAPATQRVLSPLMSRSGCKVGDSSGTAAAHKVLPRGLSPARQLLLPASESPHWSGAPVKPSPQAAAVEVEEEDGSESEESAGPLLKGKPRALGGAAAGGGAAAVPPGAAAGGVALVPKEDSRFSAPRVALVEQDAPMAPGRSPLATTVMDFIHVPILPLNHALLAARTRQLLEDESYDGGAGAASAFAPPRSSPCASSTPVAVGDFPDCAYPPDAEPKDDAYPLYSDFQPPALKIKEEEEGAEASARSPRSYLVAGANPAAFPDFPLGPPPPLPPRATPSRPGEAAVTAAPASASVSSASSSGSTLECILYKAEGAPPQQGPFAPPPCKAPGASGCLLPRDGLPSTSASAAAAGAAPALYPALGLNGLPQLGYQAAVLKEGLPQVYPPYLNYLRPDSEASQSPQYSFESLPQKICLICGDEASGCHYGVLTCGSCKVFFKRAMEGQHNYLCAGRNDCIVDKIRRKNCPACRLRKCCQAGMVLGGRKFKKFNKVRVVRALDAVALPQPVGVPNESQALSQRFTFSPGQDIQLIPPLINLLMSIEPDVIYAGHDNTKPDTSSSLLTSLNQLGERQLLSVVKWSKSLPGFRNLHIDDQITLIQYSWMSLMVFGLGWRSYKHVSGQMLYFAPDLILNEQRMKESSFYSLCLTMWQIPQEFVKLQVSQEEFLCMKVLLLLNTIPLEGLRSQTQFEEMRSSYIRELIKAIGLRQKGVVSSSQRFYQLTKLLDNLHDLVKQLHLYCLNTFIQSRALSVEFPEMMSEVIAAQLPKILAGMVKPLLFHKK

CC/C=C\CCCCCCCCCCOC(C)=O
inactive: Potency [1] | outcome [2] | outcome [3] | outcome [4] | Potency [5] | Potency [6] | outcome [7] | Potency [8] | outcome [9] | outcome [10]

CCCCc1ccc(Cl)cc1
inactive: Potency [1] | outcome [2] | outcome [3] | outcome [4] | Potency [5] | Potency [6] | outcome [7] | Potency [8] | outcome [9] | outcome [10]

Cc1ccc(Br)cc1
inactive: Potency [1] | outcome [2] | outcome [3] | outcome [4] | Potency [5] | Potency [6] | outcome [7] | Potency [8] | outcome [9] | outcome [10]

C=CCn1cc[n+](C)c1
inactive: Potency [1] | outcome [2] | outcome [3] | outcome [4] | Potency [5] | Potency [6] | outcome [7] | Potency [8] | outcome [9]

COC(=O)c1ccc(NC(C)=O)cc1OC
inactive: Potency [1] | outcome [2] | outcome [3] | outcome [4] | Potency [5] | Potency [6] | outcome [7] | Potency [8] | outcome [9]

NS(=O)(=O)c1cc2c(cc1C(F)(F)F)NCNS2(=O)=O
inactive: Potency [1] | outcome [2] | outcome [3] | outcome [4] | Potency [5] | Potency [6] | outcome [7] | Potency [8] | outcome [9] | outcome [10]

CCCCCCCCCCCCCC(=O)OCC
inactive: Potency [1] | outcome [2] | outcome [3] | outcome [4] | Potency [5] | Potency [6] | outcome [7] | Potency [8] | outcome [9]

O=C(O)CCCCCCCCCC(=O)O
inactive: Potency [1] | outcome [2] | outcome [3] | outcome [4] | Potency [5] | Potency [6] | outcome [7] | Potency [8] | outcome [9]

O=C(O)Cc1c(Cl)ccc(Cl)c1Cl
inactive: Potency [1] | outcome [2] | outcome [3] | outcome [4] | Potency [5] | Potency [6] | outcome [7] | Potency [8] | outcome [9]

CC1(C)S[C@@H]2[C@H](NC(=O)Cc3ccccc3)C(=O)N2[C@H]1C(=O)O (tested in a mixture with another compound)
inactive: Potency [1] | outcome [2] | outcome [3] | outcome [4] | Potency [5] | Potency [6] | outcome [7] | Potency [8] | outcome [9] | outcome [10]

CC(=O)OC1CCC(C(C)(C)C)CC1 (stereo not given)
inactive: Potency [1] | outcome [2] | outcome [3] | outcome [4] | Potency [5] | Potency [6] | outcome [7] | Potency [8] | outcome [9] | outcome [10]

C[C@@H]1NC(=O)[C@@H](N)CNC(=O)[C@H](C2CCNC(N)=N2)NC(=O)/C(=C/NC(N)=O)NC(=O)[C@H](CNC(=O)C[C@@H](N)CCCN)NC1=O (stereo not given in full)
inactive: activation [1] 1.04% [at 0.349 µM] | cAMP activity change [2] -0.133% [at 0.349 µM] | activity change, negative = inhibition [3] 2.75% [at 0.349 µM] | activity change, negative = cytotoxicity [4] -0.264% [at 0.349 µM] | activation [5] -1.98% [at 0.349 µM] | activity change, negative = inhibition [6] 9.13% [at 0.348 µM] | activity change, negative = cytotoxicity [7] 0.0667% [at 0.348 µM] | activity change, negative = cytotoxicity [8] -15.7% [at 0.349 µM] | viability change, negative = cytotoxic [9] 13.5% [at 0.29 µM] | activity change, negative = cytotoxicity [10] -5.87% [at 0.29 µM]

O=Cc1ccc(C(=O)O)cc1
inactive: Potency [1] | outcome [2] | outcome [3] | outcome [4] | Potency [5] | Potency [6] | outcome [7] | Potency [8] | outcome [9] | outcome [10]

Cc1ccc(N)nc1
inactive: Potency [1] | outcome [2] | outcome [3] | outcome [4] | Potency [5] | Potency [6] | outcome [7] | Potency [8] | outcome [9]

CN(C)c1ccncc1
inactive: Potency [1] | outcome [2] | outcome [3] | outcome [4] | Potency [5] | Potency [6] | outcome [7] | Potency [8] | outcome [9]

CCCC(=O)C(CC)Sc1ccoc1C (stereo not given)
inactive: Potency [1] | outcome [2] | outcome [3] | outcome [4] | Potency [5] | Potency [6] | outcome [7] | Potency [8] | outcome [9] | outcome [10]

O=CN1CCCCC1
inactive: Potency [1] | outcome [2] | outcome [3] | outcome [4] | Potency [5] | Potency [6] | outcome [7] | Potency [8] | outcome [9] | outcome [10]

O=C(O)Cc1ccccc1Oc1ccc(Cl)cc1Cl
inactive: Potency [1] | outcome [2] | outcome [3] | outcome [4] | Potency [5] | Potency [6] | outcome [7] | Potency [8] | outcome [9]

CCCCOCCCC
inactive: Potency [1] | outcome [2] | outcome [3] | outcome [4] | Potency [5] | Potency [6] | outcome [7] | Potency [8]

CCCCCCCOC(C)=O
inactive: Potency [1] | outcome [2] | outcome [3] | outcome [4] | Potency [5] | Potency [6] | outcome [7] | Potency [8] | outcome [9] | outcome [10]

CCN1CCN(C(=O)N[C@@H](C(=O)N[C@@H]2C(=O)N3[C@@H]2SC(C)(C)[C@H]3C(=O)O)c2ccccc2)C(=O)C1=O
inactive: Potency [1] | outcome [2] | outcome [3] | outcome [4] | Potency [5] | Potency [6] | outcome [7] | Potency [8] | outcome [9] | outcome [10]

NCC1CCC(C(=O)Oc2ccc(CCC(=O)O)cc2)CC1 (stereo not given)
inactive: Potency [1] | outcome [2] | outcome [3] | outcome [4] | Potency [5] | Potency [6] | outcome [7] | Potency [8] | outcome [9] | outcome [10]

CC(=O)SCC(CC(=O)c1ccc(C)cc1)C(=O)O (stereo not given)
inactive: Potency [1] | outcome [2] | outcome [3] | outcome [4] | Potency [5] | Potency [6] | outcome [7] | Potency [8] | outcome [9] | outcome [10]
